sEH activator: increases human soluble epoxide hydrolase activity; 0.04% of 91,000 active; activation, % at 2 µM; purified human sEH enzymatic activity, activator screen; AID 717; in the data active = activation above about 37%
Target sequence (P34913 whole entry, looked up): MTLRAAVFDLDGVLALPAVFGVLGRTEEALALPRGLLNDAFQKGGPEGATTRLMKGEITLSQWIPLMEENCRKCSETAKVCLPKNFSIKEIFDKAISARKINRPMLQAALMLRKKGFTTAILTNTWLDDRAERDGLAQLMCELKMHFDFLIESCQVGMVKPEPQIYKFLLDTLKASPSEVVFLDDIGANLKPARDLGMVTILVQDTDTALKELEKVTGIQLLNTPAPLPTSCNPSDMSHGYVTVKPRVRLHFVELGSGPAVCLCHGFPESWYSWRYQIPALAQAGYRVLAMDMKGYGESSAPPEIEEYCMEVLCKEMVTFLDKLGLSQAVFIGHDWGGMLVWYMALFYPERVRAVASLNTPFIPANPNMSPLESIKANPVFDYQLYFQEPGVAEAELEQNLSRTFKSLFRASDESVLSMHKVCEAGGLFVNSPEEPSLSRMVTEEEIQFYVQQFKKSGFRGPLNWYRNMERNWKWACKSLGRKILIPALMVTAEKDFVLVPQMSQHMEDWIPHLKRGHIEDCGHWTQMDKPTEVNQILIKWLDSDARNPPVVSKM
CYP2C9 activ: CYP2C9 (human) activation; P11712; recombinant CYP2C9, luciferin-H conversion, luminescence; hits give high values; factor 1 = untreated enzyme, 0 = blocked; activation factor at 5 µM; 1.4% of 96,000 active; AID 1024;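 active = activation factor of 2 or more for CYP2C9 at a 5 µM dose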;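 note: 0 = sulfaphenazole-blocked wells and 1 = vehicle-only wells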
CYP2C9 inhib: inhibitors of human CYP2C9 | CYP2C9 Supersomes, luciferin-H conversion, luminescence | inhibition, % at 5 µM | AID 777 | P11712 | 20% of 96,000 active;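 active = blocking of liver enzyme CYP2C9 beyond about 50% at 5 µM, limit read from the data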
CYP2C19 inhib: human CYP2C19 inhibition | P33261 | CYP2C19 Supersomes, luciferin-H EGE luminescence, 30 min | inhibition, % at 5 µM | 21% of 96,000 active | AID 778;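 active = CYP2C19 inhibition above a set limit at 5 µM in the primary screen, cut at about 50% in these data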;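 note: plate controls were negative control wells for no effect and 2.5 mM tranylcypromine positive control for full effect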
sEH inh: soluble epoxide hydrolase (human) inhibition; recombinant human sEH enzymatic activity assay; AID 707; 0.34% of 91,000 active; inhibition, % at 2 µM; in the data active = inhibition above about 80%
CYP2C19 act: cytochrome P450 2C19 (human) activation; recombinant CYP2C19, luciferin-H EGE luminescence; hits give high values; 0 = fully inhibited enzyme, 1 = untreated enzyme; activation factor at 5 µM; 96,000 tested, under 10 active; AID 1025;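 active = activation factor of at least 2 at 5 µM in the primary screen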;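 note: 0 = wells with 2.5 mM tranylcypromine and 1 = vehicle-only wells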
Starred values were filed as active, the others as inactive; nt = no result given. In the library only some 27% were active in any assay of this set; here they are far more common.

SMILES	sEH activator	CYP2C9 activ	CYP2C9 inhib	CYP2C19 inhib	sEH inh	CYP2C19 act
COCCCNc1ncnc2sc3c(c12)CCC(C)C3 (configuration not stated)	0.0	nt	nt	nt	4.9	nt
CCn1c(SCc2c(F)cccc2Cl)nnc1-c1ccco1	13.9	1.1	-11.9	60.7*	-11.2	0.4
CC(CCc1ccccc1)NC(=O)CSc1nnnn1C (configuration not stated)	-3.0	1.2	-19.4	19.6	4.5	0.8
Cc1ccc(C2C(C#N)=C(N)Oc3cc4c(cc32)OCO4)cc1 (configuration not stated)	5.8	0.3	74.1*	72.1*	-5.7	0.3
Cn1c(=O)oc2cc(S(=O)(=O)N3CCCC(C(=O)Nc4ccccn4)C3)ccc21 (configuration not stated)	-4.5	1	-3.3	1.3	7.8	1
CCCc1cc(-c2[nH]ncc2-c2ccc(C(=O)OCC)o2)c(O)cc1O	8.9	0	97.9*	70.4*	-9.3	0.3
O=C1c2ccccc2C(=O)N1Cc1ccc2c(c1)OCO2	-4.5	1.4	-38.7	53.5*	4.6	0.5
CCOC(=O)c1c(CN2CCN(C)CC2)n(C)c2cc(Br)c(OC)cc12	nt	0.4	55.8*	49.8	nt	0.5
CC1=C(C#N)C(c2cccnc2)C2=C(CC(c3ccc(Cl)cc3)CC2=O)N1 (configuration not stated)	8.5	0.3	72.8*	91.8*	-8.4	0.1
CCc1cccc(CC)c1-n1c(SCn2nnc3ccccc3c2=O)nnc1-c1cccnc1	-7.6	0.1	93.3*	96.2*	8.4	0
Cc1ccc2cc(CN(CC3CCCO3)C(=O)C(C)C)c(=O)[nH]c2c1 (configuration not stated)	-2.2	nt	nt	nt	7.4	nt
CN(CC(=O)Nc1ccncc1)S(=O)(=O)c1ccc(Br)cc1	1.7	0.2	76.6*	99.5*	0.7	0
CCCCCCC(C)n1cc(C(C)=O)c(=O)[nH]c1=O (configuration not stated)	-0.7	1.1	-6.0	10.7	1.4	0.9
O=C1c2ccccc2C(=O)N1CCCCSc1nnc(-c2ccc(OC(F)F)cc2)o1	27.6	1.8	-78.3	39.2	-27.1	0.6
COc1ccc(OC)c(S(=O)(=O)n2cnc3cc(C)c(C)cc32)c1	1.0	0.1	86.8*	97.5*	-0.9	0
CCOC(=O)c1c(C)n(CCNC(C)=O)c2ccc(O)cc12	10.2	0.6	44.2	60.4*	-12.3	0.4
Cn1c(SCC(=O)c2ccccc2)nc2cccnc21	-7.5	0.6	43.4	72.5*	7.7	0.3
O=C(CSc1nnc(-c2ccncc2)n1Cc1ccccc1)Nc1nccs1	5.4	0.5	53.5*	74.6*	-4.8	0.3
COc1cccc(O[C@@H]2O[C@@H]3COC(C)(C)O[C@H]3[C@H](O)[C@H]2NC(C)=O)c1	6.5	nt	nt	nt	-3.5	nt
COc1ccc(OCCCCOc2ccccc2Cl)cc1	-9.8	1.1	-13.0	-12.9	12.6	1.1
CC(=O)N(CCCN1CCOCC1)Cc1ccncc1	0.5	0.9	7.0	8.1	1.8	0.9
CCOC(=O)NC(Nc1sc2c(c1C(N)=O)CCCC2)(C(=O)OCC)C(F)(F)F (configuration not stated)	3.0	0.7	27.5	19.2	-3.2	0.8
N#Cc1cnn(-c2nc3sc4c(c3c(=O)[nH]2)CCCC4)c1N	-8.8	0.9	10.4	3.0	8.9	1
O=C(Nc1cc(S(=O)(=O)N2CCOCC2)ccc1Cl)C(=O)c1c(-c2ccccc2)cc2ccccn12	12.2	0.3	69.8*	45.2	-9.2	0.5
CCc1ccc(S(=O)(=O)NCc2cn3ccccc3n2)s1	-3.2	0.8	20.5	85.8*	6.6	0.1
SMILES	sEH activator	CYP2C9 activ	CYP2C9 inhib	CYP2C19 inhib	sEH inh	CYP2C19 act
CCCCOc1ccc(C(=O)Nc2ccncc2)cc1	23.1	0	99.4*	98.7*	-22.7	0
CCN(CCNC(=O)Nc1ccc(Cl)cc1)c1ccccc1	-85.9	0.7	26.2	58.6*	85.6*	0.4
COc1ccccc1C(=O)O/N=C1/CCCc2c1ccc(OC)c2[N+](=O)[O-]	-3.4	0.5	50.6*	85.4*	2.8	0.1
COc1ccc2oc(C)c(C(=O)Cn3ccnc3)c2c1	-6.0	0.3	72.7*	89.9*	10.8	0.1
COc1ccc(S(=O)(=O)N(CCc2ccccc2)CC(=O)O)cc1Cl	-7.1	0.9	12.4	1.6	5.3	1
Cc1noc(C)c1C(=O)Nc1nnc(-c2ccccc2)s1	7.8	0.8	23.8	3.8	-4.6	1
Cc1[nH]c2ccc(-c3nnc(SCC(=O)c4ccc(F)cc4)o3)cc2c1C	4.4	0.7	29.3	23.2	-3.1	0.8
CC(C)CN(CC(C)C)C(=O)Cc1coc2ccc3ccccc3c12	-1.3	0.9	11.9	39.9	2.7	0.6
O=C1CN(C(=O)COC(=O)C2=COCCO2)c2ccccc2N1	15.4	1.3	-31.2	-17.6	-12.1	1.2
Nc1cc(N)cc(-c2nc3ccccc3[nH]2)c1	-4.6	0.8	15.0	9.3	2.7	0.9
O=C(Nc1ccon1)c1cccc(C(F)(F)F)c1	nt	1	2.4	38.9	nt	0.6
CN1CCc2nc(NC(=O)c3cccc(S(=O)(=O)N4CCc5ccccc54)c3)sc2C1	-6.8	0.7	26.9	-2.2	9.8	1
CSc1ccc(S(=O)(=O)NCc2ccc(Cl)cc2Cl)cc1	-4.5	2.4*	-136.1	85.9*	7.4	0.1
Cc1ccc(C(=O)CSC2=C(C#N)C(c3ccco3)CC(=O)N2)c(C)c1 (configuration not stated)	16.0	0	98.2*	48.7	-14.4	0.5
CCCNc1nc(C)nc2c1cnn2CCc1ccccc1	-1.3	0.8	15.3	88.6*	2.7	0.1
Cc1cc(=O)oc2ccc(OCC(=O)N3CCc4ccccc43)cc12	-8.9	0.3	72.2*	15.3	11.6	0.8
Cc1onc(-c2ccccc2Cl)c1C(=O)N1CCN(C/C=C/c2ccccc2)CC1	nt	1	-2.6	5.2	nt	0.9
Cn1c(SCC(=O)c2ccc(F)cc2)nc2cccnc21	1.3	1.1	-14.8	85.0*	-0.9	0.2
CC1CCN(C(=O)c2scc3c2OCCO3)CC1	2.0	0.9	8.2	16.0	-3.3	0.8
O=C(Nc1ccc(Cl)cc1)c1ccc(-n2cccn2)c([N+](=O)[O-])c1	-33.3	1.2	-18.1	-3.8	33.0	1
Cc1ccc(C(=O)NNC(=S)NC(=O)c2ccc(Cl)cc2)cc1	-11.5	0.1	87.4*	-0.1	11.6	1
O=C(Cc1cccs1)Nc1cccc(-c2nc3ccccc3o2)c1	-8.2	0.3	66.7*	27.2	10.9	0.7
Cc1ccc(Cn2nnnc2CN2CCC(c3nc4ccc(Cl)cc4[nH]3)CC2)cc1	-4.6	0.1	90.5*	88.9*	2.7	0.1
NC(=O)C1CCN(C(c2ccccc2Cl)c2nnnn2Cc2ccc3c(c2)OCO3)CC1 (configuration not stated)	3.4	0.3	68.1*	81.1*	-5.2	0.2
CCOC(=O)c1ccc(NC(=O)CCNS(=O)(=O)c2ccc3c(c2)oc(=O)n3C)cc1	nt	1.3	-29.7	10.4	nt	0.9
COc1cc(N)ccc1Cc1ccc(N)cc1OC	-4.6	1.4	-41.4	77.9*	5.8	0.2

Screening data (PubChem)
